# About 2,700 (4%) of roughly 68,000 compounds showed an effect of 50% or more. The sample as a whole holds a higher share of strong results than the screen did.
# System: Plasmodium berghei
# Experiment: Screen against P. berghei liver stage (PbLuc), transformed with Luciferase, at 2uM
# Format: functional, HepG2
# Settings: tested at 2 uM
row,Compound,INHIBITION [%]
1,c1cnc(NC[C@@H]2CCC[C@@H]3CN(Cc4csnn4)C[C@@H]32)nc1,55.7
2,Cc1ccc(C(C)NCc2c(C(C)C)nn(C)c2N2CCOCC2)o1 (configuration not stated),-41.76
3,c1csc(CN2CC(c3nc(-c4cnccn4)no3)C2)c1,26.54
4,CN(Cc1nc(C2CC2)no1)C(=O)c1cccc(CC2CCNCC2)c1,-11.41
5,CCC(CC)c1nnc(NC(=O)N2CCC(C(N)=O)CC2)s1,23.45
6,CC1(C)CC(=O)N(CC(=O)Nc2ccon2)c2ccccc21,40.97
7,CC(C)CN1CCC(c2nnc(CN3CCCC3)n2C2CC2)CC1,8.03
8,O=C(Cc1ccsc1)NCCc1ccoc1,42.8
9,CCc1cnc(CN(C(C)=O)C2CCN(CCc3ccccc3)C2)o1 (configuration not stated),51.94
10,CN1CCCC(c2cccc(-c3cccc(C(F)(F)F)c3)n2)C1 (configuration not stated),38.64
11,CCN(Cc1ccco1)C(C)c1nc(C(C)(C)C)no1 (configuration not stated),33.78
12,Cc1n[nH]c(CN2CCN(c3ncnc4scc(C)c34)CC2)c1Cl,74.18
13,Cc1noc(OCC(=O)N2CCCCC2C)n1 (configuration not stated),50.32
14,Nc1nnc(SCc2cc(=O)n3c4c(sc3n2)CCCC4)[nH]1,-0.04
15,Cc1noc([C@H]2C[C@H]3OCC[C@H]3N(Cc3ccc(F)cc3)C2)n1,20.41
16,CSc1sc2c(O)cc(=O)[nH]c2c1C(N)=O,15.96
17,O=C1N(Cc2ccccc2)C[C@H]2CN(Cc3ccccc3Cl)CCN12,64.44
18,Cc1nc(C2CCN(C(=O)c3cscn3)CC2)c2sccn12,45.5
19,Cc1nnc2n1CCN(Cc1nc(-c3ccoc3)no1)C2,-25.13
20,CC(C)NC(=O)Cn1cc(-c2ccccc2)cn1,-42.92
21,CO[C@H]1CCN(C(=O)Cc2ccsc2)[C@@H]2CN(CC3CC3)C[C@H]12,22.16
22,COc1cccc(-c2cc(NCCN(C)C)nc3[nH]ccc23)n1,0.51
23,O=C(NCCn1ccnc1)c1ccn(-c2cccc(F)c2)n1,8.37
24,COCC(=O)N1CCC(c2csc(NC(C)=O)n2)CC1,-2.2
25,Cc1cc(CN2CCCC2c2noc(C)n2)no1 (configuration not stated),-52.52
26,Cc1ccc2c(c1)C1(CCNCC1)CC2NC1CC1 (configuration not stated),13.67

row,Compound,INHIBITION [%]
1,O=C(N[C@@H]1CN(Cc2ccoc2)C[C@@H]2CCCO[C@@H]21)C1CCC1,-8.62
2,O=C1CO[C@@H]2CNC[C@H]2N1CC1CC1,27.61
3,CC(C)(CN1CCC(Cc2ccc(CO)cc2)C1)N1CCOCC1 (configuration not stated),-57.88
4,O=C(CCn1ncc2ccccc21)N1CCCC(Cc2cccnc2)C1 (configuration not stated),20.44
5,Cc1ccc(C)c(CC(=O)NC2CCS(=O)(=O)CC2)c1,29.13
6,CC(C)OC(=O)CC(NC(=O)CCn1cccn1)c1ccccc1 (configuration not stated),67.28
7,CN(Cc1cccc(F)c1)C(=O)CN1CCOC(Cn2cccn2)C1 (configuration not stated),20.28
8,O=C1CC(c2ccc3ccccc3n2)c2c(n[nH]c2C2CCC2)N1 (configuration not stated),46.3
9,CN(C)CC(=O)N1Cc2nc(C(=O)NCc3ccccc3)oc2C1,16.4
10,COC(=O)C(NC(=O)CC(C)C)c1cc(F)ccc1F (configuration not stated),29.12
11,O=C(CC1CC1)N1CCC2(CC1)C(=O)NCCN2Cc1ccccc1,52.36
12,Cc1cc(C)nc(N2CCC(Cn3cc(C(N)=O)cn3)CC2)n1,0.93
13,Cc1nc(C)n(CC2CCCN(c3ccc(C#N)cn3)C2)n1 (configuration not stated),13.24
14,Cc1cc(C)cc(C(=O)NCCCNc2ncccn2)c1,29.13
15,COc1ccc(CNC(C)c2cnn(C)c2)cc1OC1CCCC1 (configuration not stated),51.76
16,Cc1ccc2nc(C)c(C)c(C(=O)NCCCn3cnnc3)c2c1,10.78
17,CCn1c(N)nc2cc(C(=O)N3CCC(N4CCCC4)CC3)cnc21,-12.08
18,CCCS(=O)(=O)N1C[C@@H]2CN(Cc3ccoc3)CCO[C@@H]2C1,33.4
19,Cc1ccc(CC(=O)N2Cc3nccn3CC(Cn3cccn3)C2)cc1 (configuration not stated),-8.05
20,COC(=O)CN1CCC(C(=O)c2cc(F)ccc2F)CC1,35.23
21,Nc1nc(CN2CCCCC2Cn2cncn2)nc2ccccc12 (configuration not stated),-42.37
22,O=C(NCCc1ccccn1)[C@@]12CCO[C@@H]1CCN(CC1CC1)C2,51.81
23,CN(C)S(=O)(=O)c1ccc(-c2nc(C#N)c(NC(C)(C)C)o2)o1,1.3
24,CCOc1ccc(C(=O)NCCCNc2ncccn2)cc1,50.59
25,CN(C)C(=O)C1(CCCc2ccncc2)CCCN1 (configuration not stated),54.82
26,Cc1cnc2c(c1NCc1cccnc1)c(=O)n(C)c(=O)n2C,63.23

# Reference: ChEMBL document CHEMBL4513216, “Probing the Open Global Health Chemical Diversity Library for Multistage-Active Starting Points for Next-Generation Antimalarials” (ACS Infect Dis, 2020)
